Source: the antibiotic and cytotoxicity screens of Wong et al. (2023)
Hit rate of the full screen: of about 39,000 compounds, about 3,300 (8.5%) were called active. The sample as a whole holds a higher share of actives than the screen did.

What follows are compounds tested on HepG2 (assay: cytotoxicity call (relative viability < 0.9)). Settings: 10 µM.
For `Cc1ccc(S(=O)(=O)Nc2ccc3c(c2)C(=O)N([C@@H](C)CO)C[C@H](C)[C@@H](CN(C)Cc2ccc(C(F)(F)F)cc2)O3)cc1`, the cytotoxicity call was “inactive”. `COCC(=O)N1CC[C@]2(CC(C(=O)NCc3cnc(C)cn3)=NO2)C1` was tested, and the cytotoxicity call was “inactive”. For `C[C@H]1CN([C@@H](C)CO)C(=O)Cc2cc(NS(=O)(=O)c3ccc(F)cc3)ccc2O[C@H]1CN(C)S(=O)(=O)c1cccs1`, the cytotoxicity call was “inactive”. In the case of `C[C@@H]1CCCCO[C@H](CN(C)C(=O)Nc2ccc(C(F)(F)F)cc2)[C@H](C)CN([C@H](C)CO)C(=O)c2cc(NS(=O)(=O)c3cccs3)ccc2O1`, the cytotoxicity call is reported as “inactive”. With `Cc1ccc(S(=O)(=O)Nc2ccc3c(c2)C(=O)N([C@@H](C)CO)C[C@@H](C)[C@@H](CN(C)C(=O)Nc2ccc4c(c2)OCO4)OCCCC[C@@H](C)O3)cc1` the cytotoxicity call was “inactive”. For `COc1ccc(CN(C)C[C@H]2OCCCC[C@H](C)Oc3ccc(NC(=O)Nc4ccc(C(F)(F)F)cc4)cc3C(=O)N([C@@H](C)CO)C[C@H]2C)cc1`, the cytotoxicity call was “active”. In the case of `C[C@@H]1CCCCO[C@H](CN(C)C(=O)c2ccccc2)[C@H](C)CN([C@@H](C)CO)C(=O)c2cc(NC(=O)Nc3cccc4ccccc34)ccc2O1`, the cytotoxicity call is reported as “inactive”. `C[C@@H]1CN([C@H](C)CO)C(=O)CCCn2nncc2CO[C@@H]1CN(C)S(=O)(=O)c1ccc(Cl)cc1` was tested, and the cytotoxicity call was “inactive”. With `CN1C(=O)c2cc(NC(=O)Nc3ccccc3F)ccc2OC[C@@H]2O[C@H](CC(=O)NCc3ccc(-c4ccccc4)cc3)CC[C@@H]21` the cytotoxicity call was “inactive”. `Cc1ccc(S(=O)(=O)N(C)C[C@H]2Oc3c(NS(C)(=O)=O)cccc3C(=O)N([C@H](C)CO)C[C@@H]2C)cc1` was tested, and the cytotoxicity call was “inactive”. `C[C@H]1CN([C@@H](C)CO)C(=O)c2cccc(NS(C)(=O)=O)c2O[C@H]1CN(C)S(=O)(=O)c1cccs1` was tested, and the cytotoxicity call was “inactive”. With `C[C@H]1[C@H]([Si](C)(C)F)[C@@H](CCO)O[C@]12C(=O)N(Cc1ccccc1)c1ccc(N3C(=O)c4ccccc4Oc4ccccc43)cc12` the cytotoxicity call was “inactive”. With `COC(=O)c1c(CC[C@@H](CO)NC(=O)N[C@H](Cc2ccccc2)Cn2cc(-c3ccccc3N)nn2)oc(C(C)=O)c1C(=O)OC` the cytotoxicity call was “inactive”. For `CC(OC1OCCN(C(C)c2nc(=O)[nH][nH]2)C1c1ccc(F)cc1)c1cc(C(F)(F)F)cc(C(F)(F)F)c1` (stereo not given), the cytotoxicity call was “active”. In the case of `C[C@H](CO)N1C[C@H](C)[C@@H](CN(C)Cc2ccccc2)OCCCC[C@H](C)Oc2ccc(NC(=O)Nc3ccc(F)cc3)cc2C1=O`, the cytotoxicity call is reported as “active”. In the case of `COc1ccc(S(=O)(=O)Nc2ccc3c(c2)CC(=O)N([C@H](C)CO)C[C@H](C)[C@H](CN(C)S(=O)(=O)c2cn(C)cn2)O3)cc1`, the cytotoxicity call is reported as “inactive”. With `C[C@@H]1CN([C@H](C)CO)C(=O)c2cc(NC(=O)Cc3cn(C)c4ccccc34)ccc2O[C@H]1CN(C)Cc1ccc(-c2ccccc2)cc1` the cytotoxicity call was “inactive”. `COc1ccc2ccccc2c1-c1c(OC)ccc2ccccc12` was tested, and the cytotoxicity call was “inactive”. In the case of `c1nc(N2CCOCC2)nc(N2CCOCC2)n1`, the cytotoxicity call is reported as “inactive”. `C[C@H]1CN([C@@H](C)CO)C(=O)c2cccc(NS(=O)(=O)c3cn(C)cn3)c2O[C@@H]1CN(C)S(=O)(=O)c1ccc(Cl)cc1` was tested, and the cytotoxicity call was “inactive”. In the case of `C[C@H](CO)N1C[C@H](C)[C@@H](CN(C)C(=O)Nc2ccc(F)cc2)Oc2c(NC(=O)c3nc4ccccc4s3)cccc2C1=O`, the cytotoxicity call is reported as “inactive”. With `C[C@@H]1CCCCO[C@H](CN(C)C(=O)Nc2ccc(C(F)(F)F)cc2)[C@@H](C)CN([C@H](C)CO)C(=O)c2cc(NC(=O)c3ccncc3)ccc2O1` the cytotoxicity call was “inactive”. With `O=C(C[C@H]1CC[C@H]2[C@@H](COC[C@H](O)CN2S(=O)(=O)c2cccc(F)c2)O1)NCCCN1CCOCC1` the cytotoxicity call was “inactive”. `C[C@H]1CN([C@@H](C)CO)C(=O)Cc2cc(NC(=O)Nc3ccc(Cl)c(Cl)c3)ccc2O[C@H]1CN(C)S(=O)(=O)c1ccc(Cl)cc1` was tested, and the cytotoxicity call was “active”. For `COc1ccc([Si](C)(C)[C@H]2[C@H](CCn3cc([C@H](O)c4ccccc4)nn3)O[C@@]3(C(=O)N(c4ccccc4)c4ccccc43)[C@@H]2C)cc1`, the cytotoxicity call was “inactive”. In the case of `Cc1ccc(S(=O)(=O)Nc2ccc3c(c2)C(=O)N([C@H](C)CO)C[C@H](C)[C@@H](CN(C)Cc2ccc(Cl)c(Cl)c2)O3)cc1`, the cytotoxicity call is reported as “active”. With `COCC(=O)Nc1ccc2c(c1)C(=O)N(C)[C@H]1CC[C@@H](CC(=O)N3CCc4ccccc4C3)O[C@@H]1CO2` the cytotoxicity call was “inactive”. For `Cc1noc(C)c1NC(=O)N(C)C[C@@H]1Oc2ccc(NC(=O)c3ccncc3)cc2C(=O)N([C@H](C)CO)C[C@H]1C`, the cytotoxicity call was “inactive”. For `C[C@H](N[P@@](=O)(OC[C@H]1O[C@@H](n2ccc(N)nc2=O)C(F)(F)[C@@H]1O)Oc1ccccc1)C(=O)OCc1ccccc1`, the cytotoxicity call was “inactive”. `Cc1ccc(S(=O)(=O)Nc2ccc3c(c2)C(=O)N(C)[C@H]2CC[C@@H](CC(=O)NCCc4ccncc4)O[C@@H]2CO3)cc1` was tested, and the cytotoxicity call was “inactive”. With `C[C@@H]1CN([C@@H](C)CO)C(=O)c2cc(N(C)C)ccc2O[C@H]1CN(C)S(=O)(=O)c1ccc(Cl)cc1` the cytotoxicity call was “inactive”. In the case of `C[C@@H]1CN([C@@H](C)CO)C(=O)c2cc(NS(=O)(=O)c3ccc(F)cc3)ccc2O[C@@H](C)CCCCO[C@@H]1CN(C)C(=O)Nc1ccc(C(F)(F)F)cc1`, the cytotoxicity call is reported as “active”. `O=C1OC2(c3ccccc31)c1cc(I)c(O)c(I)c1Oc1c2cc(I)c(O)c1I` was tested, and the cytotoxicity call was “active”. In the case of `Cc1ccc(S(=O)(=O)Nc2ccc3c(c2)C(=O)N([C@H](C)CO)C[C@H](C)[C@@H](CN(C)S(=O)(=O)c2ccc(F)cc2)OCCCC[C@@H](C)O3)cc1`, the cytotoxicity call is reported as “inactive”. `O=C(C[C@@H]1CC[C@H]2[C@@H](COC[C@H](O)CN2S(=O)(=O)c2ccccc2)O1)NCc1ccc(-c2ccccc2)cc1` was tested, and the cytotoxicity call was “inactive”. `CC(C)(C)OC(=O)CC[C@]1(C(=O)NCc2ccccc2)N=C(c2ccc(OCCCO)cc2)O[C@H]1c1ccccc1` was tested, and the cytotoxicity call was “active”. `Cc1ccc(S(=O)(=O)Nc2ccc3c(c2)C(=O)N([C@H](C)CO)C[C@@H](C)[C@H](CN(C)C(=O)Nc2ccc(C(F)(F)F)cc2)OCCCC[C@@H](C)O3)cc1` was tested, and the cytotoxicity call was “inactive”. In the case of `C[C@H](CO)N1C[C@H](C)[C@@H](CN(C)Cc2ccc(C(F)(F)F)cc2)Oc2ccc(NC(=O)Nc3ccc4c(c3)OCO4)cc2CC1=O`, the cytotoxicity call is reported as “inactive”. `C[C@@H]1CN([C@H](C)CO)C(=O)Cc2cc(NC(=O)C3CC3)ccc2O[C@H]1CN(C)Cc1ccc(Oc2ccccc2)cc1` was tested, and the cytotoxicity call was “inactive”. With `COc1ccccc1S(=O)(=O)N[C@H]1C=C[C@H](CC(=O)N2CCN(C)CC2)O[C@H]1CO` the cytotoxicity call was “inactive”. For `C[C@@H]1CN([C@@H](C)CO)C(=O)c2cc(NC(=O)Cc3ccccc3)ccc2O[C@@H]1CN(C)Cc1ccc(C(F)(F)F)cc1`, the cytotoxicity call was “inactive”. In the case of `CCc1cccc(C(C)C)c1NC(=O)Nc1ccccc1`, the cytotoxicity call is reported as “inactive”. In the case of `C=CCN1C(=O)[C@]2(O[C@H](CCO)[C@@H]([Si](C)(C)c3ccc(OC)cc3)[C@@H]2C)c2cc(N3C(=O)c4cccc5cccc3c45)ccc21`, the cytotoxicity call is reported as “active”. With `Cc1noc(C)c1NC(=O)Nc1ccc2c(c1)CC(=O)N([C@@H](C)CO)C[C@H](C)[C@@H](CN(C)C(=O)Nc1cccc3ccccc13)O2` the cytotoxicity call was “inactive”.
